An excerpt weighted towards active compounds, which were near 3.3% of everything screened.
Tb PYK inh: blocks Trypanosoma brucei pyruvate kinase; Q57TT1; TbPYK enzyme, Kinase-Glo Plus ATP luminescence, 45 min; Potency, µM (doses to about 76.8 µM), for the others: at the highest dose activity, negative = inhibition, usual class: inhibitors; 410,000 compounds, 0.12% hits; AID 624173; also: % is scaled to controls: 0 for no effect and ±100 for the full control effect; nearly all actives have a fitted effect of over 50% in size
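Luminescence from Kinase-Glo Plus, added after a 45-minute room-temperature reaction, served as the end-point read-out. The enzyme and substrate were preincubated with compound before ADP (130 uM final) initiated turnover. Concentration-effect curves came from normalized qHTS data.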
RE007 growth inh: less growth of the S. pombe RE007 Vpr strain. 360,000 compounds, 0.21% hits. S. pombe RE007 Vpr strain, BacTiter-Glo ATP luminescence, 24 h. Potency, µM (highest dose often 92.2 µM), for inactives: at the highest dose activity change, negative = less growth, usual class: inhibitors; active = well fitted falling curve with a large enough effect; inconclusive = small, poorly fitted or top-dose-only effect; inactive = no such curve, though single readings can be large or run the other way; also: % is scaled to controls: 0 for no effect and ±100 for the full control effect; nearly all actives have a fitted effect of over 50% in size
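Fission yeast strain RE007, carrying one chromosomally integrated HIV-1 vpr copy, was seeded at OD 0.01 in PMG+AL medium with 23 nL pinned compound. After 24 h at 30 °C and 99% humidity, viability was read by BacTiter-Glo luminescence.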
Sm TGR inh: blocks Schistosoma mansoni thioredoxin glutathione reductase. AID 485364. 360,000 compounds, 3% hits. Potency, µM (series often up to 114 µM), without a hit: at the highest dose activity change, negative = inhibition, most hits filed as inhibitors. Q962Y6. purified TGR, DTNB reduction, TNB absorbance 405 nm; also: % is scaled to controls: 0 for no effect and ±100 for the full control effect; nearly all actives have a fitted effect of over 60% in size
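TGR 20 nM + NADPH 100 uM (dispensed conc.), cpd preinc 15 min RT; start with NADPH (500 uM addition) then DTNB (15 mM addition). Kinetic TNB absorbance, 405 nm filter. Four-parameter Hill fit across titration.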
SARS PLP yeast: blocks SARS-CoV papain-like protease in a yeast assay; S. cerevisiae expressing SARS-CoV PLpro, growth rescue; Potency, µM (highest dose often 32.9 µM), for the others: top-dose activity, positive = growth rescue, actives largely listed as activators; 330,000 compounds, 0.19% hits; AID 485353; calls by dose curve; also: 0% is about no effect; nearly all actives have a fitted effect of over 55% in size
AmpC no deterg: inhibitors of E. coli AmpC beta-lactamase without detergent | 330,000 compounds, 0.52% hits | AID 485341 | Potency, µM (top dose mostly 57.1 µM), for inactives: at the highest dose activity change, negative = inhibition, usual class: inhibitors | P00811 | AmpC nitrocefin hydrolysis, absorbance 480 nm, 0.0001% Triton;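 also: plate controls were no compound for no effect and no enzyme for full effect; nearly all actives have a fitted effect of over 20% in size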
Target sequence (P00811 whole entry, looked up): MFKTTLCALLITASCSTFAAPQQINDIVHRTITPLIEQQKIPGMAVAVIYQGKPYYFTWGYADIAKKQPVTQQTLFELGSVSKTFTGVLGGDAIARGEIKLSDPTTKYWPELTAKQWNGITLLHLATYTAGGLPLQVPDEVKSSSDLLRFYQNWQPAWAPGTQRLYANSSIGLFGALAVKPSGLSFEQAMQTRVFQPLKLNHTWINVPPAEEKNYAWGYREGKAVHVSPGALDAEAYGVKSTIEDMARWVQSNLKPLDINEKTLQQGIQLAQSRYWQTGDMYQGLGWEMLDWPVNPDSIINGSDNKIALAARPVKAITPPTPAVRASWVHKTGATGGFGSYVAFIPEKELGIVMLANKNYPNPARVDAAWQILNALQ
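AmpC (5.3 nM in the dispensed reagent) in 20 mM phosphate pH 7.0 with 0.01% (detergent screen) or 0.0001% Triton X-100 was preincubated with compounds for 15 min at room temperature. Nitrocefin was then added from an 800 uM solution, and hydrolysis was followed at 480 nm.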
AmpC inh detg: AmpC beta-lactamase inhibition with detergent present | AmpC hydrolysis of nitrocefin, absorbance 480 nm, 0.01% Triton | Potency, µM (series often up to 114 µM), inactives show at the highest dose activity change, negative = inhibition, usual class: inhibitors | 370,000 compounds, 0.041% hits | P00811;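 also: 0% = no-compound wells and -100% = no-enzyme wells; nearly all actives have a fitted effect of over 25% in size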
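AmpC (5.3 nM in the dispensed reagent) in 20 mM phosphate pH 7.0 with 0.01% (detergent screen) or 0.0001% Triton X-100 was preincubated with compounds for 15 min at room temperature. Nitrocefin was then added from an 800 uM solution, and hydrolysis was followed at 480 nm.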
* hit, by the source's call. Unless noted, calls follow the shape of the dose curve; as a rule, active = well fitted curve in the direction sought with a large enough effect; inconclusive = small, poorly fitted or top-dose-only effect, or another doubt; inactive = no such curve, though single readings can be large; an effect the other way counts as inactive or inconclusive. Potency is read from the fitted curve at half-maximal effect.

What do the screens show for `Cc1ccc(NC(=O)Cn2c(=O)n(Cc3ccccc3)c(=O)c3sc4ccccc4c32)cc1`?
Tb PYK inh: 2%; Sm TGR inh: 0%; AmpC inh detg: -6%

How did O=[N+]([O-])c1ccc(S(=O)(=O)c2cccc(C(F)(F)F)c2)nc1 do in these assays?
Tb PYK inh: 2%; RE007 growth inh: 40µM*

Results for O=C(NC(=S)Nc1cccc2ncccc12)c1ccccc1 ?
Tb PYK inh: -3%; RE007 growth inh: -4%; Sm TGR inh: 8.9µM*; SARS PLP yeast: 2%; AmpC no deterg: -16%; AmpC inh detg: inconclusive

How did CC(=O)OCCCNc1cc(Sc2ccc(C)cc2)c2nonc2c1[N+](=O)[O-] do in these assays?
Tb PYK inh: 2%; RE007 growth inh: 4%; Sm TGR inh: 8.9µM*; SARS PLP yeast: -20%; AmpC no deterg: -19%; AmpC inh detg: 3%

What do the screens show for `COc1ccc(N2C(N)=C(C#N)C(c3cccnc3)C3=C2CC(C)(C)CC3=O)cc1` (stereo not given)?
Tb PYK inh: -13%; RE007 growth inh: 4%; Sm TGR inh: 10µM*; SARS PLP yeast: -3%; AmpC no deterg: -3%; AmpC inh detg: -2%

What do the screens show for `COc1ccc(C2Nc3cccc4cccc(c34)N2)cc1`?
Tb PYK inh: -20%; RE007 growth inh: -10%; SARS PLP yeast: -1%; AmpC no deterg: -18%; AmpC inh detg: 3%

Results for CCC(=O)NCC(c1cccs1)S(=O)(=O)c1ccc(C)cc1 (stereo not given) ?
Tb PYK inh: 4%; RE007 growth inh: 2%; Sm TGR inh: 89µM*; SARS PLP yeast: 0%; AmpC no deterg: -12%; AmpC inh detg: -10%

How did COc1cccc(C2=CC(c3ccccc3)n3ncnc3N2)c1 (stereo not given) do in these assays?
Sm TGR inh: 14µM*; SARS PLP yeast: 8%; AmpC no deterg: -4%; AmpC inh detg: -1%

How did COc1cc2c(cc1NC(=O)c1ccccc1C)n(C)c(=O)n2C do in these assays?
Tb PYK inh: -5%; Sm TGR inh: -2%; AmpC inh detg: 13%

Results for Oc1c(C(c2ccccn2)N2CCCCC2)cc(Cl)c2cccnc12 (stereo not given) ?
Tb PYK inh: 68%; RE007 growth inh: inconclusive; Sm TGR inh: 3.5µM*; SARS PLP yeast: -25%; AmpC no deterg: -14%; AmpC inh detg: inconclusive

How did CC(C(=O)O)c1ccc(-c2ccccc2)c(F)c1 (stereo not given) do in these assays?
Tb PYK inh: -6%; RE007 growth inh: 4%; Sm TGR inh: 2%; SARS PLP yeast: -1%; AmpC no deterg: -25%; AmpC inh detg: -13%

What do the screens show for `Cc1cccc(C(=O)OCC(=O)c2ccc3c(c2)NC(=O)CO3)c1`?
Tb PYK inh: 4%; RE007 growth inh: -20%; SARS PLP yeast: 2%; AmpC no deterg: -14%

What do the screens show for `CCCOc1ccc(C2C(C(=O)c3ccc(C)o3)=C(O)C(=O)N2CCN2CCOCC2)cc1OC` (stereo not given)?
Tb PYK inh: 5%; RE007 growth inh: -25%; Sm TGR inh: 40µM*; SARS PLP yeast: 1%; AmpC no deterg: 45%; AmpC inh detg: 0%

Results for COc1ccccc1NC(=O)c1sc2nc(C)c(C(=O)Nc3ccc(C)cc3C)c(-c3ccco3)c2c1N ?
Tb PYK inh: 12%; Sm TGR inh: 0%; AmpC inh detg: 1%

What do the screens show for `Cc1cccc(Cn2c(=O)n(Cc3ccccc3)c(=O)c3sc4ccccc4c32)c1`?
Tb PYK inh: 0%; Sm TGR inh: 6%; AmpC inh detg: 9%

How did COC(=O)C(N)Cc1ccc(O)cc1 (stereo not given) do in these assays?
Tb PYK inh: 0%; RE007 growth inh: 15%; Sm TGR inh: 10%; SARS PLP yeast: 1%; AmpC no deterg: 5%; AmpC inh detg: 3%

What do the screens show for `Cc1ccc(C)c2[nH]c(=O)c(C(c3nnnn3Cc3ccco3)N3CCc4ccccc4C3)cc12` (stereo not given)?
Tb PYK inh: -16%; RE007 growth inh: -11%; Sm TGR inh: 14µM*; SARS PLP yeast: 7%; AmpC no deterg: 18%; AmpC inh detg: -2%

What do the screens show for `COc1ccc2c(c1)CCc1c(C(=O)NCc3cccnc3)noc1-2`?
Tb PYK inh: -2%; RE007 growth inh: 2%; Sm TGR inh: 28µM*; SARS PLP yeast: 0%; AmpC no deterg: 2%; AmpC inh detg: -1%

How did CCOC(=O)c1c(O)c2ccccc2n(C)c1=O do in these assays?
Tb PYK inh: 1%; RE007 growth inh: -13%; Sm TGR inh: 0%; SARS PLP yeast: 0%; AmpC no deterg: -22%; AmpC inh detg: 1%

How did Cc1ccc(CNC(=O)c2cc3c(=O)n(Cc4cccnc4)ccc3nc2C)cc1 do in these assays?
Tb PYK inh: -7%; Sm TGR inh: 0%; AmpC inh detg: 23%

Results for Clc1ccc(-c2nc3ccccn3c2Nc2ccc3c(c2)OCCO3)s1 ?
Tb PYK inh: 3%; Sm TGR inh: -13%; AmpC inh detg: -4%

Results for O=C(Nc1ccccc1)C1=C(c2ccccc2)S(=O)(=O)CCS1(=O)=O ?
Tb PYK inh: inconclusive; RE007 growth inh: 3%; Sm TGR inh: 0.25µM*; SARS PLP yeast: 4%; AmpC no deterg: -34%; AmpC inh detg: -3%

What do the screens show for `Cc1nn(-c2ccc(N3CCCC3)nn2)c(C)c1CCC(=O)Nc1ccc(F)cc1F`?
Tb PYK inh: -5%; Sm TGR inh: -4%; AmpC inh detg: 3%

How did CCSc1nnc(-c2cccnc2)n1Cc1ccco1 do in these assays?
Tb PYK inh: 4%; RE007 growth inh: 6%; Sm TGR inh: 35µM*; SARS PLP yeast: -6%; AmpC no deterg: -19%; AmpC inh detg: -9%

Source: PubChem (National Center for Advancing Translational Sciences (NCATS))
